Shown are actives, neighbours in structure and some others; about 2.1% of the full set was active somewhere.
PGC1a acetyl inh: PGC1a acetylation modulation, inhibitor mode. U2OS PGC1a acetylation, AlphaScreen anti-acetyl-lysine; with virally co-expressed GCN5 acetyltransferase. 0.17% of 350,000 active. inhibition, % at 15.6 µM. AID 651687;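 active = every replicate shows inhibition of at least 40%; inconclusive = mean inhibition at least 40% but some replicate below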;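 also: 0% = neutral control wells and 100% = positive control wells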
NSD2 HMT inh: NSD2 (human) methyltransferase inhibition; O96028; NSD2 peptide methylation, AlphaScreen, 120 min; inhibition, % at 12.5 µM; 0.54% of 310,000 active; in the data active = inhibition above about 50%
AF4-AF9 inh: inhibitors of human MLL-AF4/AF9 interaction | P42568 | inhibition, % at 10 µM | 0.47% of 350,000 active | AlphaScreen, biotin-AF4 peptide binding to FLAG-AF9;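 active = every replicate reaching a set inhibition limit, whatever the replicate mean, cut at about 25% in these data; inconclusive = mean inhibition reaches that limit but some replicates miss it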;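 also: 0% = plate neutral control median and 100% = total signal loss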
HIV Env fusion: inhibitors of HIV Env-mediated cell fusion. HeLa-JRFL Env/CEM21 cell fusion, luciferase. 1.1% of 360,000 active. inhibition, % at 12.3 µM;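 active = mean replicate inhibition score of at least 50 and every replicate individually at or above 50; inconclusive = only one of the two criteria met; inactive = mean below 50 and not all replicates reaching 50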;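 also: 0% = plate neutral controls and 100% = maraviroc near 300 nM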
GSIS activator: primary screen for activators of insulin secretion dependent on glucose, INS-1E cells, GLuc reporter luminescence; INS-1E GLuc reporter insulin secretion, 2-3 h; activation, % at 16.6 µM; 0.61% of 370,000 active;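 active = lowest replicate activation of at least 40%, so every replicate reaches that level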;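 also: 0% = median of neutral control wells and 100% = median of IBMX positive control wells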
Alpha artifact: interferes with AlphaScreen signal, flagging NSD2 false positives | shares compounds with NSD2 HMT inh | AlphaScreen artifact counterscreen, preloaded methylated H4 peptide | AC35, µM (doses to about 10 µM), inactives show at the top dose activity change, negative = signal loss | 9.4% of 1,500 active | AID 1053174; call rule not given here
The depositor's hits bear a star; i = inactive; ? = inconclusive; . = no result shown; + = active, no number; [ ] = another dose, or the depositor's remark.

SMILES | PGC1a acetyl inh | NSD2 HMT inh | AF4-AF9 inh | HIV Env fusion | GSIS activator | Alpha artifact
O=C(CN(Cc1ccccc1Cl)C(=O)CN1C(=O)CSc2ccccc21)NC1CC1 | . | 1 | -4 | -20 | 8 | .
Cc1cc(CN(C)C(=O)CC2C(=O)NCCN2Cc2ccc(-c3ccccc3)cc2)on1 (centres undefined) | -2 | 3 | -11 | 2 | -9 | .
O=c1c2c(n3cnnc3n1-c1ccccc1)-c1ccccc1CC21CCCC1 | . | 102* | -11 | 9 | . | -8%
Cc1ccc(-c2nc(NC(=O)CSc3nnc(C)s3)ns2)cc1 | . | . | 0 | 14 | 10 | .
Cc1[nH][nH]c(=O)c1C(c1c(C)[nH][nH]c1=O)c1cn(Cc2cccc3ccccc23)c2ccccc12 | 1 | . | . | . | . | .
Cc1nc(C)c(C(=O)Nc2ncc([N+](=O)[O-])s2)o1 | . | 50* | -2 | 13 | -20 | -10%
O=C(O)c1ccc2c(c1)C(=O)N(c1cccc(C(=O)/C=C/c3ccccc3)c1)C2=O | -16 | 89* | 2 | -2 | -43 | -2%
O=C(CCN1C(=O)/C(=C\c2ccco2)SC1=S)Nc1ccc(C(=O)O)c(O)c1 | . | 111* | 9 | -7 | 1 | -17%
CN1CCN(c2ccc(NC(=O)COc3ccc4ccccc4c3)cc2)CC1 | . | 125* | 5 | -2 | 12 | -1%
C[C@@H]1CN([C@@H](C)CO)S(=O)(=O)c2ccc(C3=CCCCC3)cc2O[C@H]1CN(C)Cc1ccccc1 | 37 | . | . | 34[16.7 µM] | 16 | .
Cc1c(NC(=O)C(C)OC(=O)c2ccc([N+](=O)[O-])s2)c(=O)n(-c2ccccc2)n1C (centres undefined) | 8 | 115* | 10 | 23 | -19 | -2%
FC(F)(F)c1nc(SCc2ccc(Cl)cc2Cl)n[nH]1 | 4 | -3 | -1 | -5 | . | .
O=C(CN1CCOCC1)NCC[C@H]1CC[C@H](NC(=O)c2ccc3c(c2)OCO3)[C@@H](CO)O1 | 11 | . | 1 | 12[16.7 µM] | 2 | .
O=[N+]([O-])c1ccc(NCCc2ccccc2)c(Br)c1 | . | 4 | 0 | 28 | 16 | .
COC1=CC(=O)c2c(ccc3ncnc(N)c23)C1=O | 66* | 122* | -5 | 76* | . | 3%
NC(=O)C1=C[C@@H](C2CCCCC2)C[C@@H](OCc2ccc(CO)cc2)O1 | -3 | . | . | 20 | 3 | .
C/C(=C\C(=O)c1cccnc1)Nc1ccc(O)cc1 | 15 | 78* | . | -34 | . | -4%
O=C1C(Cl)=C(N2CCC(C(=O)O)CC2)C(=O)c2ccccc21 | 0 | 102* | . | . | . | 2%
Cc1noc(C)c1S(=O)(=O)Nc1ccc2c(c1)C(=O)N([C@@H](C)CO)C[C@@H](C)[C@H](CN(C)C)OCCCC[C@H](C)O2 | 6 | . | -2 | 4[16.7 µM] | 14 | .
CC(C(=O)Nc1ccc(O)cc1C(=O)O)N1C(=O)/C(=C\c2cccs2)SC1=S (centres undefined) | -3 | 83* | 9 | 3 | 11 | -5%
COc1cc(-c2nnc(SCc3cc(=O)oc4cc(O)c(O)cc34)o2)cc(OC)c1OC | 3 | 83* | . | -7 | . | 0.99µM*
Cc1ccc2cccc(NC3OC(=O)c4ccccc43)c2n1 (centres undefined) | . | 87* | . | 30 | 17 | -5%
CCc1ccc(-c2cc(C)no2)cc1S(=O)(=O)N1CCN(c2ccc(F)cc2)CC1 | -12 | 50* | -9 | 13 | -14 | -5%
O=S(=O)(c1ccc2nnn(OCc3ccccc3)c2c1)N1CCOCC1 | 17 | 0 | 13 | 3 | 28 | .
Cc1ccc(Nc2n[nH]c(=S)s2)c(C)c1 | . | 2 | -5 | -26 | 9 | .
SMILES | PGC1a acetyl inh | NSD2 HMT inh | AF4-AF9 inh | HIV Env fusion | GSIS activator | Alpha artifact
CCC1Oc2ccccc2N(CC(=O)N2CCOCC2)C1=O (centres undefined) | . | -3 | -2 | -21 | 20 | .
CCCn1c(=N)c(S(=O)(=O)c2ccccc2)cc2c(=O)n3ccccc3nc21 | . | -4 | -2 | 15 | 9 | .
Cc1ccc(-c2ccc(/C=N/NC(=S)Nc3ccccc3)o2)cc1[N+](=O)[O-] | 8 | 0 | . | 17 | 0 | .
Cc1ccc2c(c1)c1c(n2CC(O)CNC(C)(C)C)CCCC1 (centres undefined) | -9 | . | 2 | -43 | -9 | .
CCOC(=O)C1CCCN(C(=O)c2ccc(OC(C)=O)cc2)C1 (centres undefined) | 2 | 93* | . | -59 | . | -6%
COc1cc(/C=C2\C(=O)ON=C2c2ccc(Cl)cc2)ccc1O | . | 61* | 1 | 10 | . | -4%
Cc1c(C(=O)NC(C)C)oc2c1-c1[nH]ncc1CC2 | 7 | 55* | . | . | . | -5%
O=C(COC(=O)c1cc([N+](=O)[O-])ccc1N1CCOCC1)NCc1ccccc1 | 3 | 2 | -2 | -6 | -5 | .
CCN(Cc1ccccc1)S(=O)(=O)c1cc(C(=O)NCC2CCCCC2)ccc1OC | . | 7 | -1 | . | -14 | .
COc1cc(NS(=O)(=O)c2ccc(NC(=S)NC(=O)/C=C/c3ccco3)cc2)ncn1 | 2 | 150* | -1 | 8 | 2 | -4%
O=C(CCc1nnc(CCCCc2ccccc2)o1)NC1CCCC1 | 15 | 83* | -2 | -3 | -5 | -5%
Nc1ccc2ccc(N)cc2c1 | . | 7 | 15 | -60 | -7 | .
CN(C)c1ccc2cc(S(=O)(=O)O)cc(O)c2c1 | 0 | 63* | 0 | 15 | 14 | 0.97µM*
CNCCCOc1cccc(Oc2ccccc2)c1 | -1 | 127* | 2 | 13 | 12 | 0%
CN(C1=C(N2CCOCC2)C(=O)c2ccccc2C1=O)c1ccccc1 | 0 | 76* | . | 24 | -21 | 2.9µM*
CCc1nnc(NC(=O)c2ccc(COc3ccccc3)o2)s1 | . | 96* | . | -16 | . | 1%
O=S(=O)(Nc1nc(-c2ccco2)c(-c2ccco2)s1)c1ccc(F)cc1F | 3 | 100* | 3 | 7 | -2 | 1%
Cc1nc(N2CCN(c3ccccn3)CC2)c2c(C)c(C(=O)N3CCN(c4ccc(F)cc4)CC3)sc2n1 | . | -3 | 1 | ? | 5 | .
COc1ccc(CNC(=O)CCc2c[nH]c3ccccc23)cc1 | . | 2 | 1 | 9 | 14 | .
N=C1SCC(=O)N1c1ncc(Cc2cccc(Cl)c2)s1 | 5 | 80* | -7 | 6 | 15 | -1%
CN(C)CCCN(C(=O)COc1ccccc1)c1nc2ccc(F)cc2s1 | . | 7 | 16 | -6 | -15 | .
CN(CCCNC(=O)c1cc2c(Cl)nc3ccccc3c2s1)Cc1ccccc1 | . | 13 | 2 | 14 | -6 | .
COc1cc(OC)c(C(=O)OC(C)C(=O)NCc2ccc3c(c2)OCO3)cc1OC (centres undefined) | -10 | 76* | -1 | -12 | . | -4%
CC1Cc2cc(S(=O)(=O)CCC(=O)NCc3ccco3)ccc2N1C(=O)C1CC1 (centres undefined) | -1 | 1 | -1 | 17 | 2 | .
CCCN(C(=O)c1cccc(S(=O)(=O)N2CCN(Cc3ccccc3)CC2)c1)C1CCS(=O)(=O)C1 (centres undefined) | 2 | 2 | 6 | . | 1 | .
O=C1C(Cl)=C(NCCN2CCOCC2)C(=O)c2ccccc21 | . | 101* | 3 | 4 | -13 | 1%

From PubChem
